HSF1 inh: HSF1 inhibition; activity change, negative = inhibition, % at 7.5 µM (by protocol); 300,000 compounds, 0.77% hits; NIH3T3-HGL HSE-luciferase, MG132-induced, luminescence 8 h; active compounds read low;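 active = more than half of replicate wells show activity change below -50%, luminescence cut by over half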;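 note: luciferase reports HSF-1 transcriptional activity via heat shock element; 0% = median of DMSO wells and -100% = zero luminescence signal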
HSF1 activator: increases HSF-1 driven luciferase reporter signal. NIH3T3-HGL HSF-1 luciferase reporter, MG132, 8 h; 100% = twice DMSO control signal. activation, % at 9 µM. 300,000 compounds, 1.7% hits. AID 504408;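 active = mean replicate activation of at least 50% with a set share of replicates each reaching 50%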;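 note: 0% = median of the neutral control wells and 100% = twice that signal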
S1P3 antagonist: antagonists of human S1P3 receptor | Q99500 | CHO S1P3 NFAT-BLA reporter, FRET fluorescence, antagonist mode | inhibition, % at 4.98 µM | 170,000 compounds, 0.27% hits;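 active = inhibition above the plate cutoff, the mean inhibition of test wells on that plate plus 3 SD, cut at about 28% in these data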;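 note: cells challenged with S1P at its EC80 of 0.8 µM; blue over green emission ratio from cleaved BLA substrate after 4 h stimulation; 0% = S1P-stimulated wells and 100% = unstimulated DMSO-only wells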
S1P4 agonist: agonists of human S1P4 receptor; O95977; S1P4-expressing cell line, agonist reporter assay; activation, % at 4.98 µM; 220,000 compounds, 0.35% hits; AID 1509; in the data active = activation above about 11%;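 note: 0% = DMSO vehicle and 100% = reference agonist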
Target sequence (O95977 whole entry, looked up): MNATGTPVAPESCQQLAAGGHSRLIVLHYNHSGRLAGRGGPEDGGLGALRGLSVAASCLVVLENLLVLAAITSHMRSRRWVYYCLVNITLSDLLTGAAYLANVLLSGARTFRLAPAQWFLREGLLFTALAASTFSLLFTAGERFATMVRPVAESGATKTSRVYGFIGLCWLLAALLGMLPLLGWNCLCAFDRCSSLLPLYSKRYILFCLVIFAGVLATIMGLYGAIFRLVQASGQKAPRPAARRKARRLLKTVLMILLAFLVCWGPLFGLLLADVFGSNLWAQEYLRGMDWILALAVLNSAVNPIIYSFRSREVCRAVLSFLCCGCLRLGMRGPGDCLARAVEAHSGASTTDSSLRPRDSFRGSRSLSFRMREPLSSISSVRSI
S1P4 antag: antagonists of human S1P4 receptor | O95977 | S1P4-expressing cells, antagonist mode, reporter read-out | inhibition, % at 4.98 µM | 220,000 compounds, 0.26% hits; in the data active = inhibition above about 29%;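 note: 0% = wells stimulated with agonist and 100% = vehicle wells without agonist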
Hsp70 activator: transcriptional activators of Hsp70; 200,000 compounds, 0.04% hits; activation, % at 10 µM; HeLa Hsp70 promoter luciferase reporter, luminescence; scaled: vehicle 0, proteasome-inhibitor control 100%;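 active = activation above the mean across all tested compounds plus 3 SD, cutoff set per campaign, cut at about 5.5% in these data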;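 note: 100% = MG132 at 30 µM as the positive control and 0% = DMSO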
An asterisk follows results filed as active; . = no result given. Sampled rows, rich in hits. Any-hit rate of the full collection: about 2.9%.

SMILES	HSF1 inh	HSF1 activator	S1P3 antagonist	S1P4 agonist	S1P4 antag	Hsp70 activator
O=C(c1ccc(F)cc1)N1CCN(c2cc(N3CCCCC3)c(F)cc2[N+](=O)[O-])CC1	2	6	.	-1	-7	0
O=C(c1ccc(-c2ccccc2)cc1)N1CCN(c2nc3ccccc3o2)CC1	.	.	53*	-1	2	0
CCOC(=O)c1cc(C#N)c(NCc2ccccc2)nc1C	-72*	-78	3	0	4	0
Cc1cc(C)n2nc(C(=O)N/N=C/c3ccccc3Cl)nc2n1	-4	4	-22	2	-29	0
CC1(C)Cc2c(C#N)c(N3CCCC3)nc(-c3ccco3)c2CO1	57	111*	-14	1	-26	0
O=C(N/N=C\c1ccco1)Nc1cccc(Cl)c1	30	69*	-2	-1	8	0
CSc1ccc(-c2nnn(Cc3ccc(Br)cc3)n2)cc1	31	41	.	1	-1	0
COC(=O)C1=C(C)N(CCCC(=O)O)C(=O)NC1c1ccccc1Cl (stereo not given)	-64*	-72	.	.	.	.
O=C(NC1=NCCS1)C1COc2ccccc2O1 (stereo not given)	-51*	-59	-36	0	-6	-1
CN(C)CCN1C(=O)C2C(C(=O)Nc3cc(Cl)cc(Cl)c3)C3C=CC2(O3)C1C(=O)NC1CCCCC1 (stereo not given)	46	85*	.	.	.	.
Cc1sc(NC(=O)c2ccc(Cl)s2)c(C(N)=O)c1C	24	30	18	4	-31	1
COc1cccc(-c2cc(C(=O)NCc3ccco3)no2)c1	28	61*	.	4	0	2
Cc1ccc(N=Nc2c(N)nn(-c3ccccc3)c2N)cc1	-37	-35	5	-1	1	0
C=CCN=C1CC(C)(C)CC(=O)/C1=C(/O)CCC(=O)OC	-5	6	-3	2	-23	2
COc1ccc(S(=O)(=O)Cc2ccc(C(=O)NCc3ccc(C)cc3)o2)cc1	1	-7	.	.	.	.
O=C(O)Cc1sc(N/N=C\c2ccccc2)nc1-c1ccccc1	43	60*	-4	1	0	0
CNC(=O)C1=C(C)Nc2nc3ccccc3n2C1c1cccc(OC)c1 (stereo not given)	2	5	.	0	-43	0
CCn1nc(C)cc1C(=O)Sc1ccc(Cl)cc1Cl	28	52*	2	0	8	.
COC(=O)c1cc2ccsc2n1Cc1nc(-c2ccc(Cl)cc2)oc1C	-79*	-83	.	3	10	0
COC(=O)c1ccc(C(=O)NC2CCCc3c2cnn3-c2cc(F)cc(F)c2)nc1 (stereo not given)	-4	-5	.	.	.	.
Cc1cccc(C)c1OCC(=O)NCc1nnc(SCC(=O)NC2CCCCC2C)n1C (stereo not given)	37	94*	2	2	8	0
CCOc1ccc(N2CC(C(=O)N3CCc4ccccc43)CC2=O)cc1 (stereo not given)	7	52*	.	.	.	.
COc1ccc(-n2c(SCC(=O)Nc3ccc(C(N)=O)cc3)nc3ccccc3c2=O)cc1OC	17	60*	.	.	.	.
O=C(NC(=S)Nc1ccc(N2CCCCC2)cc1)c1ccc2c(c1)OCCO2	-61*	-66	-3	-1	-7	0
CCc1ccccc1NCC(=O)Nc1ccc(Cl)c(C(F)(F)F)c1	26	58*	8	0	-3	0
SMILES	HSF1 inh	HSF1 activator	S1P3 antagonist	S1P4 agonist	S1P4 antag	Hsp70 activator
CC(C)N(Cc1nc(-c2ccc(Cl)cc2)no1)C(=O)CN(C)S(=O)(=O)c1ccc(Cl)cc1	38	85*	5	1	-22	0
O=C(C1CCC1)N1CCN(c2ccc(C(F)(F)F)cc2[N+](=O)[O-])CC1	2	2	.	.	.	.
C=CCn1c(-c2cc(-c3ccccc3)sc2N)n[nH]c1=S	146	174*	7	2	-14	.
NC(=O)NC(=O)CN1c2cccc3cccc(c23)S1(=O)=O	4	6	.	.	.	.
CCOc1cccc(/C=C/c2ccc3cccc(O)c3n2)c1O	12	3	.	.	.	.
CC(=O)c1ccc(OCc2cc(C(=O)N(C)C3CCOC3)no2)cc1 (stereo not given)	-7	-7	.	.	.	.
CCC(=O)Nc1nc(N)n(-c2ccccc2)n1	-5	-5	.	2	-5	-1
O=c1[nH]cc(S(=O)(=O)NCc2ccccc2)c(=O)[nH]1	-4	-1	.	.	.	.
